Assay outcomes (PubChem)
CYP2C19 act – human CYP2C19 activators, primary screen, biochemical, luminescence; Cytochrome P450 2C19 (Homo sapiens), P33261; recombinant CYP2C19, luciferin-H EGE luminescence; stronger effect = higher value; 0 = fully inhibited enzyme, 1 = untreated enzyme; activation factor at 5 µM; 96,000 tested, under 10 active;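 active = activation factor of at least 2 at 5 µM in the primary screen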;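 note: 0 = wells with 2.5 mM tranylcypromine and 1 = vehicle-only wells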
CYP2C19 inh – blockers of cytochrome P450 2C19 activity – biochemical, luminescence, ADME assay, primary screen. P33261. CYP2C19 Supersomes, luciferin-H EGE luminescence, 30 min. inhibition, % at 5 µM. 21% of 96,000 active;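 active = CYP2C19 inhibition above a set limit at 5 µM in the primary screen, cut at about 50% in these data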;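 note: plate controls were negative control wells for no effect and 2.5 mM tranylcypromine positive control for full effect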
CYP2C9 inh – blockers of cytochrome P450 2C9 activity – biochemical, luminescence, ADME assay, primary screen; AID 777, 2007; inhibition, % at 5 µM; CYP2C9 Supersomes, luciferin-H conversion; 20% of 96,000 active; P11712;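 active = blocking of liver enzyme CYP2C9 beyond about 50% at 5 µM, limit read from the data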
Target sequence (P11712 whole entry, looked up): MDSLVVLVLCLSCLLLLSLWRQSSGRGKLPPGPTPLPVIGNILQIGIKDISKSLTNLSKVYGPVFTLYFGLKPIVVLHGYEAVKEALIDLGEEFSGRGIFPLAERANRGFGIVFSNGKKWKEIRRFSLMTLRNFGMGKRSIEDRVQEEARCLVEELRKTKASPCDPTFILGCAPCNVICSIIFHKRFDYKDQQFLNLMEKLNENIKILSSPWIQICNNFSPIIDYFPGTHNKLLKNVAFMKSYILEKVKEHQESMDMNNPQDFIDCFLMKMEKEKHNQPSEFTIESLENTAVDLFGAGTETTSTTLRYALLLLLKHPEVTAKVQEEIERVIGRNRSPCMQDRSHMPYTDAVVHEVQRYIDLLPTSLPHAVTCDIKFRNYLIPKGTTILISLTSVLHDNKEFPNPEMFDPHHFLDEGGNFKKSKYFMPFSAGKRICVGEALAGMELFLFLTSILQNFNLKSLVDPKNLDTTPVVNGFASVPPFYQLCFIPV
PostGolgi ctrl – growth inhibition of yeast control strain, primary screen, counter-screen for post-Golgi transport modulator project; efflux-deficient yeast background strain, growth absorbance A615, 16 h; inhibition, % at 10 µM; 5% of 98,000 active
PostGolgi yeast – phenotypic screen on post-Golgi transport, primary screen; inhibition, % at 10 µM; post-Golgi transport phenotypic cell assay; AID 739, 2007; 0.9% of 98,000 active;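 note: yeast cells grown in 1536-well plates; yeast grown about 18 h at 30C before absorbance read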
CYP2C9 act – human CYP2C9 activators, primary screen, biochemical, luminescence; recombinant CYP2C9, luciferin-H conversion; stronger effect = higher value; factor 1 = untreated enzyme, 0 = blocked; activation factor at 5 µM; 1.4% of 96,000 active;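 active = activation factor of 2 or more for CYP2C9 at a 5 µM dose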;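 note: 0 = sulfaphenazole-blocked wells and 1 = vehicle-only wells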
Numbers without * were called inactive. Most compounds without a hit are left out; they make up all but 32% or so of the library. Cut-off read from the data, not from the text of the source, unless noted: active = inhibition above about 30%; inactive = the rest.

How did O=C(/C=C/c1ccccc1)c1ccccn1 do in these assays?
CYP2C19 act: 0.5; CYP2C19 inh: 51.2*; CYP2C9 inh: 27.2; PostGolgi ctrl: 16.3; PostGolgi yeast: 1.9; CYP2C9 act: 0.7

Results for CC1CCN(c2ccc(/C=N/n3nnnc3N)cc2[N+](=O)[O-])CC1 ?
PostGolgi ctrl: -1.3; PostGolgi yeast: -0.3

Results for Cn1c(/C(C#N)=C(\O)CN2CCN(Cc3ccccc3)CC2)nc2ccccc21 ?
CYP2C19 act: 0.8; CYP2C19 inh: 24.2; CYP2C9 inh: 16.7; PostGolgi ctrl: 14.4; PostGolgi yeast: -2.6; CYP2C9 act: 0.8

What do the screens show for `O=C(O)CCC(=O)N1CCN(c2ccc(C(=O)c3ccc(F)cc3)cc2)CC1`?
CYP2C19 act: 1; CYP2C19 inh: 2.6; CYP2C9 inh: -5.8; PostGolgi ctrl: -4.3; PostGolgi yeast: 5.5; CYP2C9 act: 1.1

How did COc1ccc(OC)c(-n2nnnc2SCC(=O)Nc2ccc(C(=O)N3CCCCC3)cc2)c1 do in these assays?
CYP2C19 act: 0.2; CYP2C19 inh: 78.1*; CYP2C9 inh: 67.1*; PostGolgi ctrl: 12.8; PostGolgi yeast: -4.2; CYP2C9 act: 0.3

What do the screens show for `Cc1cc(N2CCN(c3ccccc3)CC2)nc(-n2nc(C)cc2C)n1`?
CYP2C19 act: 0.4; CYP2C19 inh: 60.5*; CYP2C9 inh: 89.6*; PostGolgi ctrl: 9.3; PostGolgi yeast: 6.2; CYP2C9 act: 0.1

What do the screens show for `COc1ccc(NC(=O)NCCN2CCN(c3cccc(Cl)c3)CC2)cc1`?
CYP2C19 act: 0.9; CYP2C19 inh: 8.1; CYP2C9 inh: 0.2; PostGolgi ctrl: 42.1*; PostGolgi yeast: 42.6*; CYP2C9 act: 1

What do the screens show for `Cc1cc(C)cc(OCC(=O)NCC2CCCO2)c1` (stereo not drawn)?
CYP2C19 act: 0.8; CYP2C19 inh: 22.3; CYP2C9 inh: -35.3; PostGolgi ctrl: -6.2; PostGolgi yeast: 14.5; CYP2C9 act: 1.4

What do the screens show for `CCOc1cc(-c2cc(-c3ccc(C)o3)nc(N)c2C#N)ccc1O`?
CYP2C19 act: 0.8; CYP2C19 inh: 17.9; CYP2C9 inh: 37.7; PostGolgi ctrl: 26.1; PostGolgi yeast: 11.2; CYP2C9 act: 0.6

Results for O=[N+]([O-])c1ccc(N/N=C/c2c[nH]c3ccccc23)c(S(=O)(=O)Nc2ccc(Cl)cc2)c1 ?
CYP2C19 act: 1; CYP2C19 inh: 0.7; CYP2C9 inh: 11.1; PostGolgi ctrl: 24.0; PostGolgi yeast: 86.5*; CYP2C9 act: 0.9

Results for O=C(CSc1nc2ccccc2c(=O)n1CC1CCCO1)NCC1CCCO1 (stereo not drawn) ?
CYP2C19 act: 0.9; CYP2C19 inh: 9.5; CYP2C9 inh: 12.7; PostGolgi ctrl: 1.1; PostGolgi yeast: 1.9; CYP2C9 act: 0.9

What do the screens show for `N/C(=N\OC(=O)CCCCCN1C(=O)c2ccccc2C1=O)c1ccccc1`?
CYP2C19 act: 0.9; CYP2C19 inh: 5.6; CYP2C9 inh: 27.3; PostGolgi ctrl: 9.9; PostGolgi yeast: -4.1; CYP2C9 act: 0.7

What do the screens show for `CS(=O)(=O)N1CCN(C(=O)c2ccc(Br)s2)CC1`?
CYP2C19 act: 0.1; CYP2C19 inh: 94.1*; CYP2C9 inh: 40.5; PostGolgi ctrl: 0.8; PostGolgi yeast: 14.3; CYP2C9 act: 0.6

What do the screens show for `O=C(NCCN1CCOCC1)C1CC(=O)N(c2ccc(F)c(Cl)c2)C1` (stereo not drawn)?
CYP2C19 act: 1; CYP2C19 inh: 2.1; CYP2C9 inh: -14.9; PostGolgi ctrl: -5.4; PostGolgi yeast: 1.1; CYP2C9 act: 1.1

What do the screens show for `CCn1c(CNC(=O)c2cccs2)nnc1SCC(=O)NCCc1ccccc1`?
CYP2C19 act: 0.9; CYP2C19 inh: 14.1; CYP2C9 inh: 9.4; PostGolgi ctrl: 30.9*; PostGolgi yeast: 3.0; CYP2C9 act: 0.9

What do the screens show for `CC1=CCC(C(=O)O)(C(=O)N/N=C/c2cccs2)C(c2ccc(Cl)cc2)C1` (stereo not drawn)?
CYP2C19 act: 1; CYP2C19 inh: 1.3; CYP2C9 inh: 44.4; PostGolgi ctrl: 20.5; PostGolgi yeast: -4.6; CYP2C9 act: 0.6

How did COc1ccc(NC(=O)c2onc(C)c2Cl)cc1OC do in these assays?
CYP2C19 act: 1.1; CYP2C19 inh: -14.6; CYP2C9 inh: -13.2; PostGolgi ctrl: 33.8*; PostGolgi yeast: 2.2; CYP2C9 act: 1.1

How did C/C(N)=C(/C#N)C(=O)COC(=O)CCC1CCCC1 do in these assays?
CYP2C19 act: 0.5; CYP2C19 inh: 49.4; CYP2C9 inh: 15.7; PostGolgi ctrl: 1.2; PostGolgi yeast: -7.1; CYP2C9 act: 0.8

What do the screens show for `CCOc1ccc(N2C(=O)C3C4C=CC(CC4)C3C2=O)c([N+](=O)[O-])c1` (stereo not drawn)?
CYP2C19 act: 1; CYP2C19 inh: 3.4; CYP2C9 inh: -27.4; PostGolgi ctrl: 14.1; PostGolgi yeast: -2.4; CYP2C9 act: 1.3

Results for COC(=O)c1ccccc1NC(=O)C1CCCN(c2nnc(-n3cccc3)s2)C1 (stereo not drawn) ?
CYP2C19 act: 0.7; CYP2C19 inh: 25.9; CYP2C9 inh: 10.6; PostGolgi ctrl: 17.2; PostGolgi yeast: 16.3; CYP2C9 act: 0.9

Results for Cc1onc(-c2ccccc2Cl)c1C(=O)NCCN1Cc2ccccc2C1=O ?
CYP2C19 act: 0.2; CYP2C19 inh: 75.1*; CYP2C9 inh: 59.1*; PostGolgi ctrl: -5.3; PostGolgi yeast: -3.2; CYP2C9 act: 0.4

What do the screens show for `CC(=O)Nc1ccc(S(=O)(=O)NCCc2ccc(F)cc2)cc1`?
CYP2C19 act: 0.4; CYP2C19 inh: 57.9*; CYP2C9 inh: 37.3; PostGolgi ctrl: 11.4; PostGolgi yeast: 1.1; CYP2C9 act: 0.6

What do the screens show for `COC(=O)[C@@H]1C2CCC(C(=O)Nc3ccccc3)(CC2)[C@@H]1C(=O)OC`?
CYP2C19 act: 0.8; CYP2C19 inh: 19.6; CYP2C9 inh: 16.2; PostGolgi ctrl: -3.7; PostGolgi yeast: -14.1; CYP2C9 act: 0.8

Results for Cn1nc(-c2ccc(C(=O)NCC3CCCO3)cc2)c2ccccc2c1=O (stereo not drawn) ?
CYP2C19 act: 0.7; CYP2C19 inh: 29.4; CYP2C9 inh: 12.8; CYP2C9 act: 0.9

Results for COC(=O)c1cn(C(C)C(=O)NCc2ccco2)c2ccccc12 (stereo not drawn) ?
CYP2C19 act: 0.4; CYP2C19 inh: 59.3*; CYP2C9 inh: 30.6; PostGolgi ctrl: 18.8; PostGolgi yeast: -5.6; CYP2C9 act: 0.7

How did COc1ccc(C(=O)/C=C/c2cn(CN3CCN(C)CC3)c3ccccc23)cc1 do in these assays?
CYP2C19 act: 0.3; CYP2C19 inh: 66.6*; CYP2C9 inh: 68.5*; PostGolgi ctrl: 33.3*; PostGolgi yeast: 3.8; CYP2C9 act: 0.3
